From PubChem BioAssay (NCI)
This is part of a sample that, as a whole, favours compounds with a hit. Of some 83,000 tested, about 20% had one in any assay.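 Testing used 96-well plates and a 48-hour single-concentration exposure. Example: -40 means 40% of the starting cells died.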 Activity calls are given as the source filed them. The calls were made as follows: active = growth percent below 10; inactive = the rest.

Columns and labels:
Assay in all cases: NCI-60 one-dose screen, 48 h (100 = growth as untreated, 0 = no growth, -100 = all killed)
Conditions in all cases: 10 µM unless noted
[1] = test system: EKVX NSCLC
[2] = test system: SN12C renal
[3] = test system: UO-31 renal
[4] = test system: TK-10 renal
[5] = test system: ACHN renal
[6] = test system: CAKI-1 renal
[7] = test system: A498 renal
[8] = test system: CCRF-CEM leukemia
[9] = test system: MOLT-4 leukemia

Measured: growth

Cn1cnc(-c2cc3nccc(Oc4ccc(NC(=S)NC(=O)Cc5ccccc5)cc4F)c3s2)c1
inactive: [1] 109% | [2] 54.1% | [3] 72.2% | [4] 85.1% | [5] 80.4% | [6] 80.8% | [7] 62.9% | [8] 58.6% | [9] 69.4%

COc1cc2ncnc(Nc3ccc(F)c(Cl)c3)c2cc1NC(=O)/C=C/CN1CCCCC1
active: [1] -40.3% | [2] -76.1% | [3] -90.2% | [4] -88.8% | [5] -97.9% | [6] -85.4% | [7] -80.4% | [8] 6.37% | [9] -13.1%

CNC(=O)c1cc(Oc2ccc(NC(=O)Nc3ccc(Cl)c(C(F)(F)F)c3)c(F)c2)ccn1
active: [1] -3.92% | [2] -40.4% | [3] -43.1% | [4] -3.33% | [5] 0.875% | [6] 1.01% | [7] -61.7% | [8] 1.42% | [9] -7.86%

Cn1nccc1Nc1nccc(-c2ccn([C@H](CO)c3ccc(Cl)c(F)c3)c(=O)c2)n1
inactive: [1] 93% | [2] 107% | [3] 68% | [4] 67.4% | [5] 90.8% | [6] 79.9% | [7] 70.5% | [8] 99.8% | [9] 96%

C[C@]12O[C@H](C[C@]1(O)CO)n1c3ccccc3c3c4c(c5c6ccccc6n2c5c31)CNC4=O
active: [1] -8.26% | [2] -42% | [3] -63.1% | [4] -81.5% | [5] -8.21% | [6] -96.5% | [7] -96.1% | [8] 0.654% | [9] -18%

Cc1ccc(NC(=O)c2ccc(CN3CCN(C)CC3)cc2)cc1Nc1nc(-c2cccnc2)cs1
active: [9] 5.98%
inactive: [1] 48.3% | [2] 74% | [3] 82.9% | [4] 88.3% | [5] 48.3% | [6] 78% | [7] 64.8% | [8] 11.8%

O=[N+]([O-])c1cc(Br)cc2c1[nH]c1ccc(Br)cc12
inactive: [1] 60.2% | [2] 82.7% | [3] 25.5% | [4] 52.8% | [5] 32.9% | [6] 51.4% | [7] 76.2% | [8] 65.2% | [9] 77.1%

O=C(Nc1ccc(Nc2ncnc3sc4c(c23)CCOC4)cc1)Nc1ccc(Cl)c(C(F)(F)F)c1
inactive: [1] 105% | [2] 105% | [3] 115% | [4] 109% | [5] 86.6% | [6] 107% | [7] 89.5% | [8] 86.7% | [9] 74.4%

Nc1ncnc2c1c(-c1cccc(OCc3ccccc3)c1)cn2C1CC(CN2CCC2)C1 (stereo unspecified)
active: [3] -66.6% | [6] 7.5% | [7] -1.47% | [8] 5.52% | [9] -14.5%
inactive: [1] 30.1% | [2] 35.5% | [4] 28.4% | [5] 18.7%

COc1cccc(NC(=O)Nc2ccc(Nc3ncnc4sc5c(c34)CCN(C(=O)CCl)C5)cc2)c1
inactive: [1] 109% | [2] 96.3% | [3] 66.6% | [4] 122% | [5] 88.7% | [6] 94.2% | [7] 93.1% | [8] 88.4% | [9] 92.8%

O=C(O)c1ccc(Nc2ncc3c(n2)-c2ccc(Cl)cc2C(c2c(F)cccc2F)=NC3)cc1
inactive: [1] 80.1% | [2] 62.8% | [3] 41.8% | [4] 40.1% | [5] 49% | [6] 47.6% | [7] 25.3% | [8] 36.6% | [9] 44.6%

Cc1nc(N)sc1-c1ccnc(Nc2ccc(N3CCOCC3)cc2)n1
inactive: [1] 71.7% | [2] 49.8% | [3] 19.7% | [4] 39.9% | [5] 29.7% | [6] 20.8% | [7] 32.6% | [8] 23% | [9] 13.8%

CNC(=O)c1cc(Oc2ccc(NC(=O)Nc3cc(C(C)(C)C)nn3-c3ccc4ncccc4c3)c(F)c2)ccn1
active: [1] -16.9% | [2] -10.3% | [3] -21.4% | [4] -35.5% | [5] -20.6% | [6] -24.9% | [7] -71.3% | [8] 8.17% | [9] -1.34%

COc1cccc2cc(-c3nc(C4CCC(C(=O)O)CC4)n4ncnc(N)c34)[nH]c12 (stereo unspecified)
active: [3] -12.4% | [4] -22.3% | [5] 4.68% | [6] -22.7% | [7] -50.6% | [8] 9.93%
inactive: [1] 11.6% | [2] 14% | [9] 15.2%
